Results as given in PubChem BioAssay.
The source made the active and inactive calls.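 How the source made its calls: active means inhibition above the hit cutoff set in the earlier primary screen (cut at about 27% in these data); inactive means the rest.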

target: Protein phosphatase methylesterase 1 (Homo sapiens) (UniProt Q9Y570); assay: human PME-1 methylesterase inhibition confirmation – biochemical, fluorescence polarization, FP-Rh probe, triplicate (AID 2171); conditions: recombinant PME-1, FP-Rh probe fluorescence polarization; at 5.9 µM; stronger effect = higher value;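 further: 0% = enzyme with DMSO and 100% = wells lacking PME-1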
Sequence (Q9Y570 whole entry, looked up): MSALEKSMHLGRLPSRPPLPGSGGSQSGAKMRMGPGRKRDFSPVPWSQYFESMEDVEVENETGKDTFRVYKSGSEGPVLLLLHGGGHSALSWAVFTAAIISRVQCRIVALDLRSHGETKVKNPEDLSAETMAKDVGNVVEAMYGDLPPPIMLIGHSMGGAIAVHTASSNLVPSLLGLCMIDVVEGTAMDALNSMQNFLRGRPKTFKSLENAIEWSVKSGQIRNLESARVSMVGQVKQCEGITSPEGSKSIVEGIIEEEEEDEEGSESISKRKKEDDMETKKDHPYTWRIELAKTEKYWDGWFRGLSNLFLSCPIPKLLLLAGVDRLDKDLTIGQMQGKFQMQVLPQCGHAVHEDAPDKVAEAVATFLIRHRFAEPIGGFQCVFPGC

inhibition, inactive:
COc1ccc(CCn2c(N)c(C#N)c3nc4ccccc4nc32)cc1OC 25.9%
CCCn1c(N)c(C(=O)CN(C)CC(=O)Nc2ccccc2CC)c(=O)[nH]c1=O 20.4%
CSc1nsc(/C=C/Nc2ccc(O)cc2C)c1C#N -1.46%
O=C(Nc1ccc(-c2csc(Nc3ccc(Cl)cc3)n2)cc1)c1cccc(C(F)(F)F)c1 -1.3%
COc1ccc(Nc2ncnc3sc(-c4ccccc4)cc23)cc1 10.1%
COc1ccc(-c2sc(Nc3ccc(F)c(F)c3F)nc2CCC(=O)NN)cc1 24.1%
COc1ccc(C2Nc3cccc4cccc(c34)N2)cc1Br 15.1%
Nc1ccc(Br)c2c1C(=O)c1ccccc1C2=O 21%
CCc1nnc(NC(=O)CSc2nc(C)c3c(c2C#N)CCCC3)s1 13.9%
O=c1cc(N2CCCCC2)c(-c2ccccc2)nn1Cc1c(Cl)cccc1Cl 25.3%
O=c1[nH]nc(CNc2ccc(O)cc2)c2ccccc12 8.74%
CCOC(=O)Cc1csc(NC(=O)c2sc3nc4cc(C)ccc4cc3c2N)n1 20.8%
N#Cc1cc2ccccc2nc1SCC(=O)Nc1ccccc1N1CCOCC1 20.3%
CCNc1cc(O)ccc1C 2.02%
CC1=C([N+](=O)[O-])C(c2cccc(Br)c2)C2=C(N1)c1ccccc1C2=O (stereo not given) 11.9%

inhibition, active:
Cc1ccc(C(=O)N/N=C/c2ccc(-c3ccc(Br)cc3[N+](=O)[O-])o2)o1 33.1%
CCOc1ccc(/C=C2\SC(=S)N(C(C(=O)O)c3ccccc3)C2=O)cc1OC (stereo not given) 43.8%
Cn1c(N/N=C/c2c[nH]c3ccccc23)nc2ccccc21 28.6%
COc1ccc(-c2nc(-c3cccs3)c(-c3cccs3)[nH]2)cc1O 39.6%
Cc1cccc(NC(=S)N/N=C/c2c[nH]c3ccccc23)c1 33.3%
Cc1ccc2[nH]c(O)c(N=NC(=O)c3ccc(NS(=O)(=O)c4cccs4)cc3)c2c1 45.9%
CC(=O)Oc1ccc2c(c1)Oc1cc(OC(C)=O)ccc1C21OC(=O)c2ccccc21 148%
CCc1cccc(CC)c1NC(=O)COc1ccccc1C(=O)c1cc(C#N)c(=O)n(C2CCCCC2)c1 35.9%
COc1cccc(NC(=O)Nc2nnc(N3CCCCC3C)s2)c1 (stereo not given) 50.6%
CN=c1scc(-c2cccs2)n1/N=C/c1ccc(O)c(O)c1O 50.1%
COc1ccc2[nH]c(=O)c(-c3noc(-c4ccccc4)n3)cc2c1 28.2%
COc1ccc(C(=O)c2oc3ccc(OC)cc3c2N)cc1 29.6%
CCCCN(CCCC)CCNC(=O)c1cn(C)c2ccc(S(=O)(=O)N(C)C3CCCCC3)cc2c1=O 58.5%
COc1cc2c(cc1OC)CN(C(=O)c1ccc3[nH]c(C)c(C)c3c1)CC2 38.8%
N#CC1=C(N)C(C#N)(C#N)C(c2cccnc2)C2CC(c3ccccc3)CC=C12 (stereo not given) 83.5%
O=C(NNc1nc2c(F)cccc2s1)c1cc(=O)c2ccccc2o1 58.6%
CCOC(=O)N1CC=C2C(C#N)=C(N)C(C#N)(C#N)[C@H](c3ccccc3OCC)[C@H]2C1 90.5%
Fc1cc(F)c2nc(Nc3nc4cc5c(cc4s3)OCO5)sc2c1 29.5%
N#C/C(=C/c1ccc(N2CCCC2)c([N+](=O)[O-])c1)c1nc2ccccc2[nH]1 30.9%
Cc1cc(C)c(NC(=O)COC(=O)c2cccc3c2C(=O)c2ccccc2C3=O)c(C)c1 42.1%
CSC[C@@H]1NC(=S)N(c2ccc(C)cc2)C1=O 38%
Cc1ccccc1NC1=C/C(=N\S(=O)(=O)c2ccc(C(=O)O)cc2)c2ccccc2C1=O 40%
Cc1[nH]c2c(C)cccc2c1CCNC(=O)c1ccc2c(c1[N+](=O)[O-])C(=O)c1ccccc1C2=O 75.1%
CCCCN(C)CCCNC(=O)c1cn(CC)c2ccc(S(=O)(=O)N3CCc4ccccc4C3)cc2c1=O 53.6%
O=S(=O)(Nc1cc2nc3ccccc3nc2n1Cc1ccccc1)c1ccc(Cl)cc1 42.4%
